Rows were chosen to be rich in hits. Some 3.5% of all compounds tested hit in one or more screens of this group.
Anthrax LF prot – anthrax lethal factor protease inhibition | P15917 | multiplex microsphere protease cleavage assay, LF | inhibition, % at 10 µM | actives 0.12% (n = 360,000) | AID 588501; also: plate controls were buffer without enzyme for full effect and enzyme alone for no effect
Target sequence (P15917 whole entry, looked up): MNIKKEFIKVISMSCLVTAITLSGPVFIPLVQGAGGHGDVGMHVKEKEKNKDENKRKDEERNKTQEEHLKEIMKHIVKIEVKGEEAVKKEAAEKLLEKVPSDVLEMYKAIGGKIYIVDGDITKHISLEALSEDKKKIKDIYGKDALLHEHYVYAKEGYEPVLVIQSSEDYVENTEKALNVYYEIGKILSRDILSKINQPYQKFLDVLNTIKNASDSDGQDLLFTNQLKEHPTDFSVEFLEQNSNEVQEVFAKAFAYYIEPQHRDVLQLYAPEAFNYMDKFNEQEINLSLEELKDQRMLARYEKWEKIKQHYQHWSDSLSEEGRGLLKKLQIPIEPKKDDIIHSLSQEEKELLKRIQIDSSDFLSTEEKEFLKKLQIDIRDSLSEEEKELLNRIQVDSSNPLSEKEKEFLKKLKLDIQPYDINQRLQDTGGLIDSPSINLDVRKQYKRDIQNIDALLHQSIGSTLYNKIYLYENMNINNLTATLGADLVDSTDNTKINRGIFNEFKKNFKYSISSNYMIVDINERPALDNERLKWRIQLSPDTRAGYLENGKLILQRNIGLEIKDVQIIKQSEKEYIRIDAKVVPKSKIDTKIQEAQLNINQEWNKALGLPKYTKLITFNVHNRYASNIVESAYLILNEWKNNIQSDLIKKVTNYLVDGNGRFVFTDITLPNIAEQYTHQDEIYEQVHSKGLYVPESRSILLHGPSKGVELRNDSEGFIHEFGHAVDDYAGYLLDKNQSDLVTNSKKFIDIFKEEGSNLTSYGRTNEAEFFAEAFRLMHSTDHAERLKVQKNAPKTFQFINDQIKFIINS
BJeLR viability – kills HRASV12-expressing BJeLR cells; inhibition, % (no concentration beside the values); BJeLR (HRASV12) viability, CellTiter-Glo ATP luminescence, 48 h; AID 1554; actives 0.17% (n = 300,000); in the data active = inhibition above about 50%; inconclusive = no clear call, values can overlap the other calls
Bead autofluor – flagged as autofluorescent in microsphere protease counterscreen; compound autofluorescence counterscreen, microsphere flow cytometry; active compounds read high; fluorescence intensity (test concentration not listed); actives 3.1% (n = 360,000); in the data active = fluorescence intensity above about 16000; inconclusive = no clear call, values can overlap the other calls
BoNT-A LC inh2 – inhibitors of Botulinum neurotoxin A light chain protease; multiplex microsphere protease substrate cleavage, flow cytometry; inhibition, % at 10 µM; actives 0.17% (n = 360,000); also: plate controls were buffer without enzyme for full effect and enzyme alone for no effect
BoNT-F LC inh – inhibitors of Botulinum neurotoxin F light chain protease; AID 588497; actives 0.22% (n = 360,000); inhibition, % at 10 µM; Multiplex microsphere protease cleavage assay, flow cytometry; in the data active = inhibition above about 35%, passing the limit was not always enough; inconclusive = no clear call, values can overlap the other calls; also: plate controls were buffer without enzyme for full effect and enzyme alone for no effect
* hit, by the source's call; ? = inconclusive; nt = not tested or not shown. Rule as the data show it, unless noted: active = inhibition above about 30%; inconclusive = no clear call, values can overlap the other calls; inactive = below that.

SMILES	Anthrax LF prot	BJeLR viability	Bead autofluor	BoNT-A LC inh2	BoNT-F LC inh
CC1(C)CC(NC(=O)C23CCC(C)(C(=O)C2=O)C3(C)C)CC(C)(C)N1 (configuration not stated)	5	-4	4471	0	-3
CCN(Cc1ccccc1)C(=O)C1CCN(Cc2ccc(OC)c(OC)c2OC)CC1	1	8	22911*	?	-1
O=C(NCc1ccccc1F)C1CCN(C(=O)NCc2ccccc2)CC1	-6	-3	17003*	-2	-3
O=C(NCCN1CCN(C(=O)c2ccc([N+](=O)[O-])cc2)CC1)C(=O)Nc1ccc(F)cc1	-1	2	5208	0	0
CCOC(=O)Cn1nc(C)n(-c2c(C)cccc2C)c1=O	-2	5	3968	0	-2
CS(=O)(=O)NCCSCc1c(Cl)cccc1Cl	0	5	17037*	-2	-2
CC(=O)NCCn1c(SCc2ccc(C)cc2C)nc2ccccc2c1=O	-2	9	23483*	-2	-1
O=C(Nc1cnccn1)C1c2ccccc2Oc2ccccc21	-1	-5	19665*	2	2
CC1(O)C(c2ccccc2)=Nc2ccccc21 (configuration not stated)	-3	nt	3988	0	-9
COc1ccc(O)c(CN2CCN(C/C=C/c3ccccc3)CC2)c1	-1	5	24344*	-1	-3
COc1ccc(OCc2ccc(C(=O)NN)cc2)cc1	-1	11	19696*	0	-3
COC(=O)c1ccc2nc(-c3ccc(Cl)cc3)c(Cc3ccsc3)n2c1	3	nt	5043	1	9
Cc1cccc(C(O)c2ncc(-c3cccc(C(F)(F)F)c3)[nH]2)c1C (configuration not stated)	-2	nt	3960	0	4
COc1ccc(NCC(=O)N2CCCC2)cc1Cl	-3	11	5348	0	0
Cc1cc(NS(=O)(=O)c2ccc(NC(=O)c3ccco3)cc2)no1	0	11	3125	0	0
CCCCNC(=O)C(NC(=O)c1cccnc1)C(=O)c1ccccc1 (configuration not stated)	-4	nt	5750	-1	9
O=C(NN1C(=O)/C(=C/c2cccnc2)SC1=S)C(c1ccccc1)c1ccccc1	-2	-2	21106*	-1	-2
COC(=O)C1=NN(c2ccccc2)C2(S1)SC(C(C)=O)=C(C)N2c1ccccc1 (configuration not stated)	0	-1	4177	-1	-9
CCc1ccc(Nc2n[n+](-c3ccccc3)c(-c3ccc(N(CC)CC)cc3)s2)cc1	19	0	19557*	23	-27
COc1ccc(C2C(C(=O)Nc3ccccc3OC)=C(C)Nc3ncnn32)cc1 (configuration not stated)	-10	-16	4701	-2	-5
Cc1ccc2nc(CSc3nc(C)cc(C)c3C#N)[nH]c2c1	1	-4	21126*	8	7
Cc1ccc(NC(=O)N2CCC(=O)N2)cc1	-8	-16	23674*	-3	-5
CCN(CC)C(=O)CSc1nc(N)c(C#N)c(-c2cccs2)c1C#N	-2	-2	21936*	?	-1
Cc1ccc2nc(-c3ccccc3)nn2c1	-4	nt	4144	0	0
CCOc1ccccc1C(=O)N(Cc1ccco1)C1CCS(=O)(=O)C1 (configuration not stated)	5	nt	3990	0	25
SMILES	Anthrax LF prot	BJeLR viability	Bead autofluor	BoNT-A LC inh2	BoNT-F LC inh
CC(NC(=O)c1ccc(C(C)(C)C)cc1)C(=O)O (configuration not stated)	1	2	21690*	4	4
CCCCCCCCN1C(=O)[C@H](CC(=O)NCCC(C)C)C[C@@]2(C(=O)OC)CCCCC=C12	1	nt	5964	-1	-7
COC(=O)c1sc2ncccc2c1OCc1cccc(Cl)c1	-9	4	6164	-1	-2
Cc1ccc(C)c(NS(=O)(=O)c2ccc3oc(=O)ccc3c2)c1	-18	2	3201	-23	-23
CCOc1cccc(OCCCCN2CCCCC2)c1	-7	1	10400	1	0
O=C(Nc1ccn(Cc2c(F)c(F)c(F)c(F)c2F)n1)c1cccc(Cn2cc([N+](=O)[O-])cn2)c1	-5	1	7985	0	-8
COc1ccc(CCC(=O)N2CCC3(CC2)OCCO3)cc1	-5	3	16327*	0	0
CCC(=O)NCc1cc(-c2nn(C)c(=O)c3ccccc23)ccc1C	-11	8	6485	1	4
Cc1cc(CNC(=O)Cc2c(F)cccc2Cl)nn1C	-3	-3	19997*	0	2
Nc1c2c(nn1-c1ccc(F)cc1)CSC2	-2	-7	4077	2	9
CCNC(=O)C1CCCN(C(=O)Cc2cccs2)CC1 (configuration not stated)	-4	nt	2981	0	-10
Cc1onc(-c2c(F)cccc2Cl)c1C(=O)Nc1cccc2nsnc12	-1	-1	22508*	1	1
CCCCCCC(=O)N(O)C1CC(=O)N(c2ccc(Cl)cc2)C1=O (configuration not stated)	8	-6	2980	1	16
CC(C)[C@]12O[C@H]1[C@@H]1O[C@]13[C@]1(O[C@H]1C[C@H]1C4=C(CC[C@@]13C)C(=O)OC4)[C@@H]2O	nt	68*	nt	nt	nt
Clc1ccc(Cn2c(-c3cccnc3Cl)nc3ccccc32)c(Cl)c1	-1	-4	21985*	?	2
O=[N+]([O-])c1cnc(Sc2ccncn2)s1	-1	62*	3905	-4	11
COc1ccc(OC)c(Nc2cc(C)nc3ccccc23)c1	-2	3	5526	0	2
C=CCn1c(CNC(=O)c2ccco2)nnc1SCC(=O)N1c2ccccc2Sc2ccccc21	-17	-8	18468*	11	14
CC(=O)c1cc2c(cc1F)C(C)(C)CCC2(C)C	-5	nt	3864	-1	-2
O=C(NNC(=O)c1ccc(S(=O)(=O)N2CCOCC2)cc1)c1ccccc1	-4	-7	3693	2	45*
O=C(Cc1ccccc1)NCCn1ccc2ccccc21	8	13	6292	9	6
Cc1oc(-c2cccc(Cl)c2)nc1CN1CCC(C(=O)NCC2CCCO2)CC1 (configuration not stated)	-1	1	8657	1	0
CCC(C)NC(=O)c1ccccc1NC(=O)c1ccc(CSc2ccc(C)cc2)cc1 (configuration not stated)	-4	2	17124*	-3	-6
CCCc1ccc(-c2cc(C(=O)NCCc3ccc(S(N)(=O)=O)cc3)c3ccccc3n2)cc1	0	4	22125*	4	4
COc1ccccc1-c1nnc(Sc2nc([N+](=O)[O-])nn2C)o1	-3	4	16481*	0	0
CCC(=O)N1CCc2cc(S(=O)(=O)NC(C(=O)N3CCN(c4ccc(F)cc4)CC3)C(C)C)ccc21 (configuration not stated)	-1	6	5325	0	-1
O=C(O)c1ccccc1C(=O)Nc1ccc(Nc2ccccc2)cc1	-8	nt	3663	0	-31
O=C(Nc1ccn(Cc2c(F)c(F)cc(F)c2F)n1)c1cccc(Cn2cc([N+](=O)[O-])cn2)c1	-2	-13	23743*	-2	-1
